TROY signal inh: inhibitors of TROY-dependent NF-kB signaling; 360,000 tested, 0.98% active; inhibition, % at 10 µM; Q293 LMP1-TROYcd NF-kB luciferase reporter, 4 h;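 active means compounds whose plate-normalised and pattern-corrected inhibition of the luciferase reporter signal at the single screening dose is 50% or more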
HSP90 refold inh: HSP90 refolding inhibition in rabbit reticulocyte lysate. inhibition, % at 5.6 µM. AID 1789. luciferase refolding luminescence, 3 h. 290,000 tested, 0.91% active;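 active means inhibition above the screen-wide mean plus 3 SD, computed separately per campaign, cut at about 16% in these data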;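 further: 0% = DMSO wells and 100% = 60 µM geldanamycin wells; inhibitors lower the luminescence because luciferase stays unfolded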
LGR2 antag: blocks bursicon-induced cAMP signaling via Drosophila LGR2; HEK293 LGR2, CRE-luciferase, bursicon-stimulated, 4 h; inhibition, % at 9.99 µM; 380,000 tested, 0.35% active;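 active means drop in luminescence signal, shown as inhibition above about 50% in the replicate tests, limit read from the data, passing the limit was not always enough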;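 further: agonist challenge used bursicon conditioned medium at about half maximal strength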
TWEAK-Fn14 inh: inhibitors of TWEAK-Fn14 interaction signaling; TWEAK-stimulated Fn14 reporter cells, luciferase luminescence, 8 h; inhibition, % at 10 µM; 360,000 tested, 2% active; AID 1159606; in the data active means inhibition above about 50%
Numbers without * were called inactive; ? = inconclusive; / = not tested or not shown. A selection: hits, their analogues and other compounds. The true share with any hit is near 2.2%.

SMILES	TROY signal inh	HSP90 refold inh	LGR2 antag	TWEAK-Fn14 inh
C/C=C/c1ccc([C@@H]2[C@H](CO)N(C(C)=O)C23CN(C(=O)NC2CCCC2)C3)cc1	/	/	4	/
CC(C)CN(C(=O)COC(=O)C12CC3CC(CC(O)(C3)C1)C2)c1c(N)n(Cc2ccccc2)c(=O)[nH]c1=O	8	/	2	4
CO[C@H]1CN(C)C(=O)c2cc(NS(=O)(=O)CC(F)(F)F)ccc2OC[C@H](C)N(Cc2nccs2)C[C@H]1C	/	/	12	/
CCOC(=O)Cc1cc(OC)c(OC)cc1Cc1cc(OC)c(OC)cc1CC(=O)OCC	9	1	/	80*
Oc1nc(Nc2cccc(Cl)c2)sc1/C=C1\C=Nc2ccccc21	83*	3	4	53*
C[C@H](NC(=O)C[C@H]1CC[C@H]2[C@@H](COC[C@H](O)CN2C(=O)Nc2ccccc2)O1)c1ccccc1	/	/	-4	/
CC(C)C#Cc1ccc([C@@H]2[C@H](C#N)N(C(=O)C3CC3)[C@H]2CO)cc1	/	/	-6	/
Cc1nc([N+](=O)[O-])c(Br)n1CC(=O)c1ccc2ccccc2c1	23	17*	/	14
CC(Oc1ccc(Cl)cc1Cl)C(=O)Nc1ccc2oc(-c3ccncc3)nc2c1 (stereo not drawn)	59*	2	/	54*
C[C@H](CO)N1C[C@H](C)[C@H](CN(C)C(=O)c2ccc(F)cc2)Oc2ncc(C#C[C@@H](C)O)cc2C1=O	/	/	-13	/
COc1ccc(C(NC(=O)c2cc(OC)ccc2OC)c2ccccc2)cc1 (stereo not drawn)	8	-2	-2	46
COC(=O)c1c(C)[nH]c(C(=O)/C=C/c2ccccc2Cl)c1C	-19	10	-60	90*
C[C@@H]1CN([C@H](C)CO)S(=O)(=O)c2ccc(C#CC3CC3)cc2O[C@H]1CN(C)C(=O)c1cccnc1	/	/	-9	/
Cc1ccc(NC(=O)c2cccc(S(=O)(=O)N(C)c3ccccc3)c2)cc1S(=O)(=O)N1CCOCC1	20	-3	4	54*
CCC(=O)Nc1ccc2c(c1)C(=O)N(C)C[C@H](OC)[C@@H](C)CN(C(=O)c1ccccc1F)[C@H](C)CO2	/	/	2	/
O=C(Cc1ccccc1)Nc1ncnc2c1C(c1ccccc1)c1c(ccc3ccccc13)O2 (stereo not drawn)	39	/	0	51*
COc1ccc2nc(NC(=O)CSc3nc4ccccc4o3)sc2c1	68*	14	/	35
C/C(Cl)=C\Cn1c(NCCc2ccccc2)nc2c1c(=O)n(C)c(=O)n2C	50*	1	17	54*
C[C@@H]1CN([C@@H](C)CO)C(=O)c2cc(NC(=O)Nc3cccc4ccccc34)ccc2O[C@@H]1CN(C)Cc1ccc(C(=O)O)cc1	/	/	-17	/
COc1cc(/C=N/Nc2nc(-c3ccc(S(=O)(=O)N(C)C)cc3)cs2)ccc1O	12	7	-8	81*
O=C(N/N=C/c1cn(-c2cccs2)nc1-c1ccccc1)c1ccccc1Br	-29	3	/	41
CC(C)c1ccc(NC(=O)Nc2nc(C(N)c3ccccc3)cs2)cc1 (stereo not drawn)	-8	/	94*	-21
COc1ccc(CN(C)C[C@H]2OCCCC[C@@H](C)Oc3ccc(NC(=O)Nc4cccc5ccccc45)cc3C(=O)N([C@H](C)CO)C[C@H]2C)cc1	/	/	3	/
C[C@H](CO)N1C[C@H](C)[C@H](CN(C)C(=O)CN(C)C)Oc2cc(C#CC(C)(C)O)ccc2S1(=O)=O	/	/	1	/
O=C1c2cc([N+](=O)[O-])cc3cc([N+](=O)[O-])cc(c23)C(=O)N1c1ccccn1	-28	-5	28	64*
SMILES	TROY signal inh	HSP90 refold inh	LGR2 antag	TWEAK-Fn14 inh
O=C(CNC(=O)c1ccco1)Nc1ccc2c(c1)OCCO2	71*	/	22	86*
CC(=O)c1ccc(NCCC(=O)c2ccccc2)cc1	49	-1	-32	69*
CC(=O)Nc1sc(N/N=C\c2ccccc2)nc1-c1cccs1	-27	1	-1	-13
Cc1cc(NCCNC2=CC(=O)CCC2)nc2ccccc12	6	-1	/	73*
CCn1c(Cl)c(C=O)s/c1=N\S(=O)(=O)c1ccccc1	36	3	?	99*
COCC(=O)N1C[C@@H]2[C@H](c3ccccc31)[C@H](CO)N2C(=O)NC(C)C	/	/	-12	/
Nc1nc2ccccc2cc1-c1cccs1	-79	-2	-67	-29
Nc1ccc(-c2ncc(-c3ccccc3)o2)cc1	34	7	-16	68*
O=C(c1cc(Cl)ccc1Cl)N1CCN(Cc2ccccc2)CC1	18	-5	-5	-8
CC(C)(C)[S@](=O)N1Cc2cc(C(=O)NCc3ccc4c(c3)OCO4)nc(-c3cccc(-c4ccncc4)c3)c2[C@@H]1CCO	/	/	3	/
C[C@@H]1CCCCO[C@H](CN(C)CC2CC2)[C@H](C)CN([C@@H](C)CO)C(=O)c2cc(NC(=O)c3ccncc3)ccc2O1	/	/	0	/
CCOC(=O)c1cc(-c2ccccc2)sc1NC(=O)C(C)C	-3	0	/	-1
O=C(Nc1ccccc1)c1cc2ccccc2c(=O)s1	-49	-8	-36	58*
O=C(NNC(=O)c1cccs1)Nc1cccc(Cl)c1	-21	-8	/	-11
Cc1cccc(-c2cc(C(=O)Nc3ccc4c(c3)OCCO4)c3ccccc3n2)c1	13	-1	-19	55*
O=C(Nc1ccccc1C(=O)Nc1nnc(C(F)(F)F)s1)c1ccccc1	59*	3	47	87*
Cc1ccc2c(c1C)-c1c(ccc(C)c1C)C(=O)C2=O	61*	/	55*	86*
CN(C)c1ccc(C2Nc3ccccc3C(=O)N2CCCN2CCOCC2)cc1 (stereo not drawn)	26	4	4	56*
O=C(Nc1ccc(N2CCN(C(=O)c3ccc(Cl)cc3)CC2)cc1)c1cc2ccccc2o1	69*	8	?	90*
CCc1nc(OCc2ccco2)c2sc3nc4c(cc3c2n1)COC(C)(C)C4	10	16*	/	21
CN(c1ccc(O)cc1)c1nc(-c2ccccc2)cs1	-44	-2	-63	55*
O=C(c1ccc(S(=O)(=O)c2ccccc2Cl)c([N+](=O)[O-])c1)N1CCCCCC1	25	2	4	66*
Cc1ccc(-c2cnc3cc(C)nn3c2)cc1	18	13	-11	74*
COc1ccccc1-c1cnc2c(c1)C(=O)N([C@H](C)CO)C[C@H](C)[C@H](CN(C)CC1CCOCC1)O2	/	/	8	/
Cc1cc(C)n(CC(=O)Nc2cccc(C(F)(F)F)c2)n1	-2	2	23	11
O=C1NC(=Nc2ccccc2Cl)S/C1=C\c1cccc([N+](=O)[O-])c1	70*	-3	3	10
C[C@@H]1CN([C@@H](C)CO)C(=O)c2cc(C3=CCCC3)cnc2O[C@H]1CN(C)Cc1cccnc1	/	/	21	/
N#CNC(=Nc1ccccc1)SCc1ccc(C(=O)O)cc1	2	0	-14	1
CN(C)C(=O)c1cc([N+](=O)[O-])cc([N+](=O)[O-])c1N(C)C	9	-5	/	107*
COc1ccc(-c2cn(CC[C@@H]3CC[C@H](NC(=O)NC(C)C)[C@H](CO)O3)nn2)cc1	/	/	-9	/
